Measured values from PubChem BioAssay AID1645855 (Buhrlage Lab, Dana-Farber Cancer Institute and Novartis …, 2021).
The campaign covered roughly 47,000 compounds. About 3,100 (6.6%) were called active. No stated cut-off is given here; in the data, active means inhibition above about 30%; inactive means the rest. Many of the other results were omitted from the sample, so actives are more common in it than they were.

Each compound was assayed against Ubiquitin carboxyl-terminal hydrolase 17-like protein 5 (Homo sapiens) (UniProt A8MUK1) (assay: blocks human USP17 ubiquitin-rhodamine cleavage (AID 1645855)). Conditions: purified USP17, Ub-rhodamine cleavage fluorescence, 3 h; at 50 µM; stronger effect = higher value.
Chain of Ubiquitin carboxyl-terminal hydrolase 17-like protein 5 (Homo sapiens) (A8MUK1 whole entry, looked up): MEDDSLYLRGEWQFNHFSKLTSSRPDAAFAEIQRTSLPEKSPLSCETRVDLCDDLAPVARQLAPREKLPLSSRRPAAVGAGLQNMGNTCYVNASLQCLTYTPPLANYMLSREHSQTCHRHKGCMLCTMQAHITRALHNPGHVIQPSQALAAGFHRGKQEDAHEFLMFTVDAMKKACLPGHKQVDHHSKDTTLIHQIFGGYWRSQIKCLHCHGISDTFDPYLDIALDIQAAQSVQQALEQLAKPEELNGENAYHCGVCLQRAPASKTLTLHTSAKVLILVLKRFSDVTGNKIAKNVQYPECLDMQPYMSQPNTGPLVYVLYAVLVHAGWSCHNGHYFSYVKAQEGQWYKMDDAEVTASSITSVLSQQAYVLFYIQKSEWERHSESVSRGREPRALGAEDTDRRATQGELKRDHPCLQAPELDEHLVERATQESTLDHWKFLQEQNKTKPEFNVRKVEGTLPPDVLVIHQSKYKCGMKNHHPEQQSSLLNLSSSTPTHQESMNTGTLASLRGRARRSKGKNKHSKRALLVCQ

Structure (SMILES) | inhibition
Cn1ccnc1CN1C(=O)CO[C@H]2CN(Cc3ccc4c(c3)OCO4)C[C@H]21 | 4.69% (inactive)
COc1cccc(C(=O)N2CCN(c3nc(-c4ccc(Cl)cc4)no3)CC2)c1OC | 8.11% (inactive)
COc1cccc(NC(=O)Cn2c(C)cc(C)c2-c2nc(C(C)C)no2)c1 | -2.06% (inactive)
Cc1ccc(-n2c3c(c(=O)[nH]c2=O)CN(Cc2ccco2)CN3)cc1 | -9.75% (inactive)
O=C1NC(c2ccccc2)=N/C1=C/c1ccc(F)cc1 | 39.9% (active)
CCSc1nc(-c2ccccc2)nc2sc3c(c12)CC(C)(C)OC3 | -11.1% (inactive)
CSc1cccc(NC(=O)CC(=O)Nc2ccc3nc4n(c(=O)c3c2)CCCCC4)c1 | 34.4% (active)
N#Cc1ccc(-c2csc(COc3ccccc3Cl)n2)cc1 | 35% (active)
Cc1c(N2CCN(S(=O)(=O)c3ccc(C(C)C)cc3)CC2)c(=O)n(C)c(=O)n1C | -2.36% (inactive)
COc1ccc(NC(=O)c2sc(N3CCOCC3)nc2-c2ccccc2)c(OC)c1 | 52.7% (active)
Cc1cccc(NS(=O)(=O)c2ccc3nnc(C)n3c2)c1 | 4.3% (inactive)
Cc1nnc2n1CC(c1cccc(NC(=O)Cn3ccnc3C(C)C)c1)CC2 (stereo not drawn) | 3.88% (inactive)
O=C(Cn1cc(S(=O)(=O)Cc2ccccc2Cl)c2ccccc21)N1CCCCCC1 | 42% (active)
CC1=C(C(=O)Nc2ccccc2)C(c2cccnc2)n2nc(CCCO)nc2N1 (stereo not drawn) | -9.97% (inactive)
N#Cc1ccc(OCC(=O)Nc2ccccc2N2CCCCC2)cc1 | 8.45% (inactive)
COC(=O)c1ccc(C(=O)NCC2(O)CCc3ccccc32)cc1 (stereo not drawn) | -0.0822% (inactive)
CC1CCc2c(cnc3c(C(=O)NCCc4ccccc4)cnn23)C1 (stereo not drawn) | -1.68% (inactive)
CCn1nccc1C1CCCN1C(=O)Nc1ccc(Cl)cc1 (stereo not drawn) | 1.51% (inactive)
Clc1cc2nc(N3CCN(c4ccccn4)CC3)c3nncn3c2cc1Cl | 31.5% (active)
COc1ccc(NC(=O)c2c(N3CCCC3=O)c3cc(F)ccc3n2C)cc1Cl | -15.2% (inactive)
O=S(=O)(c1ccccc1F)N1CCCn2nnc(COCC3CC3)c2C1 | 0.743% (inactive)
Cc1ccc(CSc2nnc(/C=C/c3ccccc3)o2)cc1 | 39.9% (active)
Cc1ccc(CC(=O)N2CCN(C(=O)c3cc(-c4ccccn4)n[nH]3)CC2)cc1 | -21.8% (inactive)

Structure (SMILES) | inhibition
Cc1noc(C)c1CN1C[C@H](OCc2ccccn2)[C@H]2OCCC[C@H]21 | -5.79% (inactive)
O=C(O)COc1ccccc1C(c1c[nH]c2ccccc12)c1c[nH]c2ccccc12 | -15.6% (inactive)
COc1ccc(NS(=O)(=O)c2cc(NC(=O)COc3ccccc3F)ccc2OC)cc1 | 6.42% (inactive)
Cc1c(Cl)c([N+](=O)[O-])nn1CCCC(=O)NC(C)c1ccccc1 (stereo not drawn) | -29.5% (inactive)
CCOc1ccc(Nc2nc(O)c(CC(=O)Nc3cccc(C)c3)s2)cc1 | 7.74% (inactive)
Cc1c(Cc2ccccc2)sc(NC(=O)c2cccnc2)c1C(N)=O | 10.7% (inactive)
COc1ccc(CCNC(=O)c2ccccc2OCc2ccc(F)cc2)cc1 | 16.7% (inactive)
COc1cc(C2CC(=O)c3cnc(N4CCc5ccccc5C4)nc3C2)cc(OC)c1OC (stereo not drawn) | 7.46% (inactive)
FC(F)(F)Oc1ccc2[nH]c3c(c2c1)CNCC3 | 7.52% (inactive)
Cc1cc(=O)n(CC(=O)Nc2ccc(F)cc2C)c(N2CCCC2)n1 | 16.9% (inactive)
CC(Oc1ccc2c3c(c(=O)oc2c1)CCC3)C(=O)NCC(=O)N1CC[C@@]2(O)CCCC[C@H]2C1 (stereo partly drawn) | 10.3% (inactive)
COc1cccc(NC(=O)c2nn(-c3ccc(F)cc3)c(OC)cc2=O)c1 | -0.739% (inactive)
CSc1nc2c(c(Nc3ccc(C(C)=O)cc3)n1)CCC2 | 61% (active)
CCN1CCC2(CC1)OC(=O)C(C)=C2C(=O)Nc1cc(C)ccc1C | -4.59% (inactive)
Cc1cccc(N2CC(C)Cn3c2nc2c3c(=O)n(CC(=O)OCc3ccccc3)c(=O)n2C)c1 (stereo not drawn) | -3.33% (inactive)
O=C(c1ccc(OC2CCN(C(=O)C3CCC3)CC2)nc1)N1CCOCC1 | -14.4% (inactive)
CSc1ccccc1NC(=O)c1ccc(N2CCCC2)nn1 | 56.7% (active)
CCOc1nc(-c2ccc(Cl)cc2Cl)nc2ccccc12 | 9.99% (inactive)
O=S(=O)(c1ccc(S(=O)(=O)N2CCN3CCCC3C2)cc1)N1CCOCC1 (stereo not drawn) | -8.52% (inactive)
CC(NC(=O)c1csc(C(=O)NC2CC2)n1)c1ccc(F)cc1 (stereo not drawn) | 7.32% (inactive)
O=C(NCc1ccccc1)c1noc2c1CCc1sccc1-2 | 4.73% (inactive)
Cc1cc(O)c(=O)cc2c1C[C@H]1CC(C)(C)/C=C/C[C@@]3(C)Oc4cc(=O)c(O)cc(C)c4C[C@@H]3C[C@H](O)[C@]1(C)O2 | 40.2% (active)
Cc1nc(-c2cccc(S(=O)(=O)Nc3ccccc3C)c2)no1 | -1.13% (inactive)

Structure (SMILES) | inhibition
CCOc1ccccc1NC(=O)Cn1c(=O)n(-c2ncccc2C(=O)OC)c(=O)c2cccnc21 | -0.0478% (inactive)
O=C(Cn1c(=O)n(Cc2ccc3c(c2)OCO3)c(=O)c2ccccc21)NCc1ccco1 | 23% (inactive)
Cc1ccc(NC(=O)Cc2sc(Nc3ccc(C)cc3)nc2O)cc1 | 58.2% (active)
COCCn1c(=O)[nH]c2cc(C(=O)NCc3ccc(Cl)cc3)ccc2c1=O | 0.361% (inactive)
C[C@]12C(=O)N(c3cccc(C(=O)NCCN4CCOCC4)c3)C(=O)N1CCc1c2[nH]c2ccccc12 | -24.6% (inactive)
Cc1cccc(NC(=O)C2CN(S(C)(=O)=O)c3ccccc3O2)c1C (stereo not drawn) | -4.9% (inactive)
CC(C)(C)c1cc2n(n1)CCN(Cc1ccccc1C(F)(F)F)C2 | -4.87% (inactive)
c1cc(CNCc2ccc3c(c2)OCO3)ccn1 | 0.475% (inactive)
COc1ccccc1CNC(=O)c1ccc2c(c1)CCN2C(=O)C1CC1 | -10.3% (inactive)
Cc1ccc(S(=O)(=O)Nc2nc3ccccc3n3nnnc23)cc1 | -34.7% (inactive)
Cc1ccc(NC(=O)CCOc2ccccc2)cc1S(=O)(=O)Nc1ccccc1Cl | 39.7% (active)
CCC(C)Cc1ccc2c(c1O)C(=O)OC(CC(\C=C/C=C\C=C\c1coc(CC(O)C(C)C(O)CC)n1)OC)C2 (stereo not drawn) | 14.5% (inactive)
COc1ccc(CN=C2NS(=O)(=O)C(c3ccc(F)cc3)=C2C)cc1OC | 66.4% (active)
O=C(c1ncccn1)N1CCCC1c1ncc(Cc2ccccc2Cl)o1 (stereo not drawn) | 0.408% (inactive)
CCOc1ccc(NC(=S)Nc2ccc(Cc3ccncc3)cc2)cc1 | 7.13% (inactive)
O=C(NCc1cccnc1)[C@@H]1CC[C@@H]2[C@@H](CCN2c2ncc(F)cn2)O1 | -63.6% (inactive)
COc1cccc(-c2cc(C(=O)N3CCN(c4ccc(N5CCOCC5)nn4)CC3)[nH]n2)c1 | 33.1% (active)
COc1cccc([C@@H]2C[C@]3(C)NC(=O)CCCC[C@@H]3N2C(=O)c2cnn(C)c2)c1 | -8.06% (inactive)
COc1ccc(CNC(=O)CSc2nnc3c4ccccc4nc(-c4ccco4)n23)cc1 | -17% (inactive)
CCc1ccc(C(=O)Cn2c(N3CCOCC3)nc3ccccc32)cc1 | -2.13% (inactive)
Cc1c(Cl)cccc1NC(=O)C(=O)c1cn(CC(=O)N2CCOCC2)c2ccccc12 | -0.359% (inactive)
CN(C)CCO[C@H]1CN(C(=O)c2cccnc2)[C@@H]2CCCO[C@H]12 | -13.9% (inactive)
